Data taken from PubChem BioAssay (NCI).
The panel holds about 79,000 compounds, 15% with a hit somewhere; the sample as a whole holds those more often. Active and inactive are the calls of the source. No stated cut-off is given here; in the data, active means growth inhibition above about 70%; inactive means the rest.

Legend:
[1] = NCI Yeast Anticancer Drug Screen. Data for the rad52 strain (AID 147);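 further: 0% = growth of vehicle-treated control cultures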; settings: S. cerevisiae rad52 mutant growth inhibition, hits give high values
Outline: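 Measured: yeast growth inhibition. System: strain with a defined DNA damage repair alteration. Reference: vehicle-treated control cultures.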

[2] = NCI Yeast Anticancer Drug Screen. Data for the wt1 strain (AID 149);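 further: 0% = growth of vehicle-treated wt1 cultures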; settings: S. cerevisiae wt1 strain (SPY 50644) growth inhibition, hits give high values
Outline: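 Measured: growth of wt1 yeast under compound versus vehicle treatment, reported as inhibition.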

[3] = NCI Yeast Anticancer Drug Screen. Data for the rad50EPP+ strain (AID 151);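 further: 0% = growth of vehicle-treated control cultures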; settings: S. cerevisiae rad50 mutant strain, hits give high values
Outline: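 One strain with a rad50 alteration (rad50EPP+) was compound-treated, its growth then compared to that of vehicle controls.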

[4] = NCI Yeast Anticancer Drug Screen. Data for the mgt1 strain (AID 153); settings: S. cerevisiae mgt1 mutant growth inhibition, hits give high values
Outline: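 After exposure of the mgt1 yeast mutant to compound, growth was measured and reported as inhibition compared with vehicle controls.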

[5] = NCI Yeast Anticancer Drug Screen. Data for the rad50 strain (AID 155);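 further: 0% = growth of vehicle-only cultures of the same strain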; settings: S. cerevisiae rad50 strain growth inhibition, hits give high values
Outline: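 Growth of the mutant yeast was measured after compound exposure and referenced to vehicle-treated cultures.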

[6] = NCI Yeast Anticancer Drug Screen. Data for the mec2-1 strain (AID 157); settings: S. cerevisiae mec2-1 strain, hits give high values
Outline: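 Test agents were screened against the mec2-1 yeast strain, with defined DNA repair or cell cycle alteration. Growth was scored as inhibition against vehicle-only controls.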

[7] = NCI Yeast Anticancer Drug Screen. Data for the rad14 strain (AID 159);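 further: 0% = growth of vehicle-treated control cultures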; settings: S. cerevisiae rad14 strain growth inhibition, hits give high values
Outline: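 Here, inhibition of yeast growth was measured after compound exposure, using a strain with a genetic defect in DNA damage repair and vehicle-treated cultures as the reference.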

[8] = NCI Yeast Anticancer Drug Screen. Data for the sgs1 mgt1 strain (AID 161);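 further: 0% = growth of cultures given vehicle only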; settings: S. cerevisiae sgs1 mgt1 strain, hits give high values
Outline: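 Read-out: growth inhibition vs vehicle controls. Cells: mutant yeast strain deficient in DNA damage repair.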

[9] = NCI Yeast Anticancer Drug Screen. Data for the CLN2oe strain (AID 163);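 further: 0% = growth of vehicle-only control cultures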; settings: S. cerevisiae CLN2oe strain, hits give high values
Outline: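 Here, growth inhibition in a cell-cycle-altered yeast strain after compound exposure was quantified against vehicle control growth.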

[10] = NCI Yeast Anticancer Drug Screen. Data for the cln2 rad14 strain (AID 165);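 further: 0% = growth equal to vehicle treated cultures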; settings: S. cerevisiae cln2 rad14 strain, hits give high values
Outline: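 Growth of compound-exposed yeast (cln2 rad14 genotype) measured and expressed as inhibition relative to vehicle.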

[11] = NCI Yeast Anticancer Drug Screen. Data for the bub3 strain (AID 167); settings: S. cerevisiae bub3 mutant strain, hits give high values
Outline: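 Whole-cell yeast assay. The mutant strain was incubated with compounds, and growth inhibition was determined by comparison with vehicle-treated cells.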

[12] = NCI Yeast Anticancer Drug Screen. Data for the wt2 strain (AID 169);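 further: 0% = growth of vehicle-treated yeast cultures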; settings: S. cerevisiae wt2 strain growth inhibition, hits give high values
Outline: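 Genetically defined yeast strains from a DNA-repair/cell-cycle panel were used. Compound-exposed yeast growth was measured, and the inhibition was calculated relative to vehicle treatment.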

[13] = NCI Yeast Anticancer Drug Screen. Data for the mlh1 strain (AID 171);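 further: 0% = growth of vehicle-treated control cultures of the same strain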; settings: S. cerevisiae mlh1 strain growth inhibition, hits give high values
Outline: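 Here the genetically defined yeast mutant is grown with each compound, and the extent to which its growth falls below that of vehicle-exposed cells is reported.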

[14] = NCI Yeast Anticancer Drug Screen. Data for the sgs1 strain (AID 173);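 further: 0% = growth of vehicle-only control cultures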; settings: S. cerevisiae sgs1 mutant, hits give high values
Outline: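 Relative growth inhibition, referenced to vehicle, was determined in a yeast strain with a defined alteration affecting DNA damage repair or cell cycle control after compound exposure.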

[15] = NCI Yeast Anticancer Drug Screen. Data for the mlh1 rad18 strain (AID 175); settings: S. cerevisiae mlh1 rad18 strain growth inhibition, hits give high values
Outline: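 In this whole-cell yeast screen, a strain with altered DNA damage repair is challenged with compound, and its growth is measured against matched vehicle-treated controls.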

[16] = NCI Yeast Anticancer Drug Screen. Data for the rad18 strain (AID 177); settings: S. cerevisiae rad18 mutant growth inhibition, hits give high values
Outline: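 Screen uses a yeast strain with a defined lesion in DNA damage repair; compound effect is read as loss of growth compared to untreated vehicle cultures.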

[17] = at 5.0 µM (retest, dose inferred, filed as 0.5)
[18] = at 50.0 µM (retest, dose inferred, filed as 5.0)

Measured: growth inhibition

CN(C)N=Nc1ccc(N(C)C)cc1
active: [5]; at 50.0 µM 82.5% | [15]; [18] 77% | [15]; at 50.0 µM 70.3%
inactive: [1]; at 1.2 µM -1% | [1]; at 3.7 µM 1% | [1]; at 11.0 µM 4% | [1]; at 33.0 µM 16% | [1]; at 100.0 µM 53% | [2]; at 1.2 µM 1% | [2]; at 3.7 µM -4% | [2]; at 11.0 µM -3% | [2]; at 33.0 µM -2% | [2]; at 100.0 µM 5% | [3]; at 1.2 µM 4% | [3]; at 3.7 µM 8% | [3]; at 11.0 µM 31% | [3]; at 33.0 µM 53% | [3]; at 100.0 µM 55% | [4]; at 1.2 µM -3% | [4]; at 3.7 µM -3% | [4]; at 11.0 µM -1% | [4]; at 33.0 µM 19% | [4]; at 100.0 µM 12% | [5]; at 1.2 µM 1% | [5]; at 3.7 µM 1% | [5]; [17] -7% | [5]; at 11.0 µM 3% | [5]; at 33.0 µM 5% | [5]; [18] 27% | [5]; at 100.0 µM 14% | [6]; at 1.2 µM 2% | [6]; at 3.7 µM 3% | [6]; [17] -9% | [6]; at 11.0 µM 3% | [6]; at 33.0 µM 7% | [6]; [18] -9% | [6]; at 50.0 µM 16.4% | [6]; at 100.0 µM 9% | [7]; at 1.2 µM -1% | [7]; at 3.7 µM 0% | [7]; at 11.0 µM 2% | [7]; at 33.0 µM 3% | [7]; at 100.0 µM 7% | [8]; [17] 2% | [8]; [18] 51% | [8]; at 50.0 µM 20.9% | [9]; at 1.2 µM -2% | [9]; at 3.7 µM -5% | [9]; at 11.0 µM -2% | [9]; at 33.0 µM -2% | [9]; at 100.0 µM -1% | [10]; [17] 2% | [10]; [18] 8% | [10]; at 50.0 µM 44.1% | [11]; at 1.2 µM 0% | [11]; at 3.7 µM -3% | [11]; [17] 18% | [11]; at 11.0 µM -7% | [11]; at 33.0 µM -5% | [11]; [18] 33% | [11]; at 50.0 µM 12.3% | [11]; at 100.0 µM 3% | [12]; at 1.2 µM -1% | [12]; at 3.7 µM -1% | [12]; at 11.0 µM 0% | [12]; at 33.0 µM 2% | [12]; at 100.0 µM 13% | [13]; at 1.2 µM -2% | [13]; at 3.7 µM -3% | [13]; at 11.0 µM 1% | [13]; at 33.0 µM 3% | [13]; at 100.0 µM 10% | [14]; at 1.2 µM 0% | [14]; at 3.7 µM 4% | [14]; at 11.0 µM 6% | [14]; at 33.0 µM 15% | [14]; at 100.0 µM 28% | [15]; [17] 23% | [16]; at 1.2 µM 1% | [16]; at 3.7 µM 1% | [16]; at 11.0 µM -15% | [16]; at 33.0 µM 11% | [16]; at 100.0 µM 29%

N#C/C(=C\NC(=S)Nc1ccc(S(N)(=O)=O)cc1)C(=O)c1ccc2ccccc2c1
inactive: [1]; at 1.2 µM -2% | [1]; at 3.7 µM -1% | [1]; at 11.0 µM 0% | [1]; at 33.0 µM -3% | [1]; at 100.0 µM 3% | [2]; at 1.2 µM 2% | [2]; at 3.7 µM 3% | [2]; at 11.0 µM 1% | [2]; at 33.0 µM 1% | [2]; at 100.0 µM 3% | [3]; at 1.2 µM -1% | [3]; at 3.7 µM -3% | [3]; at 11.0 µM 0% | [3]; at 33.0 µM 0% | [3]; at 100.0 µM -2% | [4]; at 1.2 µM -2% | [4]; at 3.7 µM -3% | [4]; at 11.0 µM -3% | [4]; at 33.0 µM -12% | [4]; at 100.0 µM 0% | [5]; at 1.2 µM -5% | [5]; at 3.7 µM -16% | [5]; [17] 57% | [5]; at 11.0 µM -18% | [5]; at 33.0 µM -2% | [5]; at 50.0 µM -13.3% | [5]; at 100.0 µM -1% | [6]; at 1.2 µM 0% | [6]; at 3.7 µM 2% | [6]; at 11.0 µM 2% | [6]; at 33.0 µM 5% | [6]; at 50.0 µM -3.5% | [6]; at 100.0 µM -1% | [7]; at 1.2 µM -1% | [7]; at 3.7 µM -1% | [7]; at 11.0 µM 1% | [7]; at 33.0 µM 2% | [7]; at 100.0 µM 6% | [8]; [17] 25% | [8]; at 50.0 µM -13.2% | [9]; at 1.2 µM -2% | [9]; at 3.7 µM -4% | [9]; at 11.0 µM -4% | [9]; at 33.0 µM 0% | [9]; at 100.0 µM -1% | [10]; at 50.0 µM 39.2% | [11]; at 1.2 µM -2% | [11]; at 3.7 µM -1% | [11]; at 11.0 µM -2% | [11]; at 33.0 µM -3% | [11]; at 50.0 µM -16.1% | [11]; at 100.0 µM -3% | [12]; at 1.2 µM -1% | [12]; at 3.7 µM -1% | [12]; at 11.0 µM -1% | [12]; at 33.0 µM 0% | [12]; at 100.0 µM -1% | [13]; at 1.2 µM -1% | [13]; at 3.7 µM 1% | [13]; at 11.0 µM 1% | [13]; at 33.0 µM 3% | [13]; at 100.0 µM 5% | [14]; at 1.2 µM 0% | [14]; at 3.7 µM 2% | [14]; at 11.0 µM 0% | [14]; at 33.0 µM 7% | [14]; at 100.0 µM 9% | [15]; at 50.0 µM 22.1% | [16]; at 1.2 µM -9% | [16]; at 3.7 µM -1% | [16]; at 11.0 µM 0% | [16]; at 33.0 µM -1% | [16]; at 100.0 µM 5%
active: [5]; [18] 97% | [6]; [17] 87% | [6]; [18] 95% | [8]; [18] 96% | [10]; [17] 92% | [10]; [18] 78% | [11]; [17] 99% | [11]; [18] 91% | [15]; [17] 84% | [15]; [18] 97%
